The source of these data is PubChem BioAssay (Tox21).

Results filed as inconclusive are left out. Active and inactive are the calls of the source. Calls come from the whole dose curve; as a rule, active = well fitted activation curve with a large enough effect in the repeat runs; inconclusive = weak or mixed curves; inactive = no such curve, though single readings can be large or run the other way.
% is set by controls: 0 for no effect and ±100 for the full control effect; potency is the fitted concentration of half-maximal effect.

The target of this assay is Nuclear receptor subfamily 1 group I member 2 (Homo sapiens) (UniProt O75469). Put plainly: Human pregnane X receptor (PXR) small molecule agonists, qHTS assay (AID 1346982). Note: nearly all actives have a fitted effect of over 35% in size. The settings on record: PXR-Luc HepG2, CYP3A4 luciferase reporter, 24 h; series mostly up to 92.4 µM; activation: at the top concentration. The source says: National Center for Advancing Translational Sciences [NCATS]
Nuclear receptor subfamily 1 group I member 2 (Homo sapiens), sequence (O75469 whole entry, looked up): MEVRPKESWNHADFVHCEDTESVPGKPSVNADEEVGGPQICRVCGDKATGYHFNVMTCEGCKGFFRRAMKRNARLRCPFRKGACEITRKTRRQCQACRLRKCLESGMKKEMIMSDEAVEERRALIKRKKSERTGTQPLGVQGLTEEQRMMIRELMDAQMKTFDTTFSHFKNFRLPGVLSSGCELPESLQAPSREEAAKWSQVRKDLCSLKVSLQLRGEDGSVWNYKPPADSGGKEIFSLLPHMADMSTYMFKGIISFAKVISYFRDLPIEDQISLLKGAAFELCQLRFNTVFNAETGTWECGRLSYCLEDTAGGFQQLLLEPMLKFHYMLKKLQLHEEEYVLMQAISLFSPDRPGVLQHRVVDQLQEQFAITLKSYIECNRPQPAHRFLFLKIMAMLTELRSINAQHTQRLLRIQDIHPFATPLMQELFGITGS
NIH Chemical Genomics Center [NCGC]
U.S. Environmental Protection Agency [EPA]
National Institutes of Environmental Health Sciences [NIEHS]
National Toxicology Program [NTP]
The human pregnane X receptor (hPXR) regulates the expression of several drug metabolizing enzymes and induction of these proteins is a major mechanism for developing drug resistance in cancer. One such key enzyme catalyzing the drug metabolism is cytochrome P450 3A4 (CYP3A4). Changes in CYP3A4 expression affect drug metabolism, thereby reducing the therapeutic efficacy and altering toxicological response to a drug and which finally causes adverse drug interaction. To screen Tox21 libraries for compounds that activate hPXR-mediated CYP3A4 gene expression, PXR-Luc HepG2 cells were used.
PXR-Luc HepG2 cells were dispensed at 2,000 per well in 5uL of assay medium containing 5% charcoal-stripped FBS into white solid bottom 1536-well plates (Corning Life Sciences, Corning, NY) using a Multidrop Combi (Thermo Scientific, Waltham, MA) dispenser. The assay plates were incubated at 37 C and 5% CO2 for 5hr, and then 23nL of compounds dissolved in DMSO and positive control were transferred using a Pintool station (Wako, San Diego, CA). The assay plates were incubated at 37C and 5% CO2 for 24hr. For luciferase read, 4uL of ONE-Glo reagent (Promega Corporation, Madison, WI) was added to each well of the assay plates using Flying Reagent Dispenser (FRD, Aurora Discovery, San Diego, CA) and incubated the assay plates at room temperature for 30min. The luminescence signal was quantified using a ViewLux plate reader (Perkin Elmer, Shelton, CT).
Take `COc1ccc(C(=O)Nc2nc3ccccc3c(NCc3ccccc3)c2C#N)cc1`: the Potency was 7.7 µM (active).

For the compound `COc1ccc(C(=O)N2CCN(CC(=O)N3CCOCC3)CC2)cc1`, the “activation” value was -12.4% [at 42.5 µM] (inactive).

`CCCCCCCCO[C@@H]1O[C@H](CO)[C@@H](O)[C@H](O)[C@H]1O`: the “activation” value is 4.68% (inactive).

Consider `Cc1c(N)cccc1[N+](=O)[O-]`, for which the “activation” value is 6.25% (inactive).

As to `CCC(CC)Nc1ccc(C)c(C)c1`, the “activation” value is 11.7% (inactive).

As for `CNCCCN1c2ccccc2CCc2ccccc21`, the “activation” value is -7.44% [at 42.5 µM] (inactive).

On to `CCCCC(CC)CN1C(=O)C2C3C=CC(C3)C2C1=O` (stereo not given), for which the Potency was 27.3 µM (active).

With `CCCCC`, the Potency is 53.6 µM (active).

For `C#CCN(C)CCCOc1ccc(Cl)cc1Cl`, the Potency is 29.8 µM (active).

As to `CC(C)(CO)[N+](=O)[O-]`, the “activation” value was 2.19% (inactive).

In the case of `CNC(=O)CN(CCN(CCN(CC(=O)[O-])CC(=O)NC)CC(=O)[O-])CC(=O)[O-].O.[Gd+3]`, the “activation” value was -13.1% [at 42.5 µM] (inactive).

Take `C=CC1CC2C=CC1C2` (stereo not given): the “activation” value was 1.7% (inactive).

As for `Cc1nn(C)c(Oc2ccccc2)c1/C=N/OCc1ccc(C(=O)OC(C)(C)C)cc1`, the Potency is 38.6 µM (active).

Take `COc1ccnc(CS(=O)c2nc3ccc(OC(F)F)cc3[nH]2)c1OC` (stereo not given): the “activation” value was 21.1% [at 42.5 µM] (inactive).

In the case of `CN1CCN(C(c2ccccc2)c2ccccc2)CC1`, the “activation” value is 4.97% [at 42.5 µM] (inactive).

On to `C[Si](C)(CCCN)O[Si](C)(C)CCCN`, for which the “activation” value was 17.2% (inactive).

Regarding `CCC(C)(C)CC`, the “activation” value was -1.87% (inactive).

On to `Nc1ccc(S(=O)(=O)Nc2ccccc2)cc1`, for which the “activation” value was -3.64% [at 42.5 µM] (inactive).

For `Cc1ccc(N=Nc2c(O)c(C(=O)O)cc3ccccc23)c(S(=O)(=O)O)c1`, the “activation” value was 16.8% [at 42.5 µM] (inactive).

As for `CC(=O)c1cccc([N+](=O)[O-])c1`, the “activation” value was 16.5% (inactive).

Take `CC(C)(O)c1ccc(CNC(=O)c2cccnc2Oc2ccc(F)cc2)cc1`: the Potency was 54.5 µM (active).

Turning to `C[N+]1(C)CCC(OC(=O)C(O)(c2ccccc2)C2CCCC2)C1` (stereo not given), the “activation” value is -9.43% [at 42.5 µM] (inactive).

For the compound `CC(C)=CCC/C(C)=C/CC/C(C)=C/CO`, the Potency was 43.3 µM (active).

For the compound `O=S(=O)(Oc1ccc(Cl)cc1)c1ccccc1`, the Potency is 54.5 µM (active).

In the case of `COc1ccc(C)cc1[N+](=O)[O-]`, the “activation” value is -2.73% (inactive).

For the compound `COc1cccc(N(C)C(=S)Oc2ccc3c(c2)CCCC3)n1`, the Potency is 8.41 µM (active).

Turning to `ClCCOCCOCCCl`, the “activation” value is 2% (inactive).

As for `CC1(c2ccccc2)OC(C(=O)O)=CC1=O` (stereo not given), the “activation” value is -16% [at 42.5 µM] (inactive).

`O=C1C(O)=C(O)C(=O)C(O)=C1O`: the “activation” value is -5.5% [at 42.5 µM] (inactive).

With `C=CCOc1ccccc1OCC(O)CNC(C)C` (stereo not given), the “activation” value was -5% [at 42.5 µM] (inactive).

Turning to `COCC(C)OC(C)=O` (stereo not given), the “activation” value was 5.28% (inactive).

Take `CCN(CC)c1ccc(C(=C2C=CC(=[N+](CC)CC)C=C2)c2cc(S(=O)(=O)O)ccc2S(=O)(=O)[O-])cc1`: the “activation” value was -29.5% [at 42.5 µM] (inactive).

In the case of `CC(C)Nc1ccc(NC(C)C)c2c1C(=O)c1ccccc1C2=O`, the Potency was 1.27 µM (active).

In the case of `CC(C)Cc1ccc(C(C)C(=O)OCc2ccccn2)cc1` (stereo not given), the “activation” value is 11.2% [at 42.5 µM] (inactive).

Consider `CC[N+]1(CC)CCC(=C(c2ccccc2)c2ccccc2)C1C` (stereo not given), for which the “activation” value is 0.438% [at 42.5 µM] (inactive).

Turning to `Cn1c(=O)cc(Oc2ccc(F)cc2F)c2cnc(NCC(C)(C)O)nc21`, the Potency was 43.3 µM (active).

For the compound `CC1=CCCC(C)(C)C12CCC(C)O2` (stereo not given), the Potency is 54.5 µM (active).

As for `O=C(O)C(S)C(S)C(=O)O` (stereo not given), the “activation” value is -7.56% [at 42.5 µM] (inactive).

As for `CC(CSC(=O)c1ccccc1)C(=O)N1C[C@@H](Sc2ccccc2)C[C@H]1C(=O)O` (stereo not given in full), the activation was 21.6% [at 19 µM] (inactive).

Take `Nc1ccc([N+](=O)[O-])c(C(F)(F)F)c1`: the “activation” value is -5.25% [at 42.5 µM] (inactive).
